Experimental data: PubChem BioAssay AID1159506 (National Center for Advancing Translational Sciences (NCATS), 2015)
In all, about 59,000 sequences were measured (the read-out: median about -0.00055, lowest 2% from about -2 on). This is one part of a sample in which the lowest values are shown more often than they occur.

Assay: Identification of proteins required for the processing of the EWS-FLI1 nascent transcript;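 also: robust z of luciferase light less the median z of siRNAs with the same seed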
Details: TC32 Ewing sarcoma NR0B1-luc vs CMV-luc (EWS-FLI1 target promoter against control promoter), 48 h; screened at 20 nM (by protocol)
Method: Ewing sarcoma (ES) cells depend on the EWS-FLI1 fusion transcription factor for cell survival. Using an assay of EWS-FLI1 activity and genome-wide siRNA screening we have identified proteins required for the processing of the EWS-FLI1 nascent transcript. Parallel genome-wide siRNA-mediated RNAi screens were conducted in Ewing sarcoma TC32 cell lines expressing a luciferase (luc) reporter protein driven by either the promoter of the EWS-FLI1 target gene NR0B1 (TC32-NR0B1-luc) or the CMV promoter (TC32-CMV-luc). Luciferase activity was assessed 48 hours post siRNA-transfection.
Twenty microl of serum-free media containing Lipofectamine RNAiMax (0.05 microl) was added to wells containing siRNA (0.8 pmol). Lipid and siRNA were allowed to complex for 45 min at ambient temperature before addition of 600 cells in RPMI-1640, 20% FBS to yield final transfection mixtures containing 20 nM siRNA in RPMI-1640, 10% FBS. Luciferase expression was measured using OneGlo (Promega, Madison, WI). The genome-wide screening campaign was conducted using Ambion's human genome library version 4.1 (Ambion, Austin TX). This library targets approximately 21000 human genes, three siRNAs per gene. Each siRNA is arrayed in an individual well of a 384-well plate. Parallel transfections were conducted in TC32-NR0B1-luc and TC32-CMV-luc cell lines and luciferase expression (OneGlo, Promega) was assayed 48 h later on a PerkinElmer Envision 2104 Multilabel plate reader (PerkinElmer, Waltham, MA). Qiagen's AllStars Negative control was incorporated on all screening plates for normalization (16 wells per plate). Qiagen, Germantown, MDsiGL4 was incorporated as a positive transfection control (16 wells per plate) on all plates. […] The raw luciferase data for the NR0B1- and CMV-luc screens were normalized and z-score-MAD transformed using standard methods (Chung et al., 2008). The miRNA-like seed sequence of every siRNA was determined and the median z-score for all siRNA sequences with the same seed sequence was calculated. This z-score was subtracted from the z-score associated with each siRNA with that seed sequence to generate a seed-adjusted z-score value (Z) that was used when the results for the three siRNAs corresponding to each gene were compared (Marine et al., 2012)

Sequence | seed-corrected z-score
AUGGUUCAAACAUAGGAUG against WNK1 | -2.09
UUCUUUUGUCCAUACAAUC against TAS2R45 | -2.34
AUGGUAGACACCUUAGUUC against RPL7P23 | -2.39
UCGUCUAUUGAUGAUGUCG against AQR | -2.1
AAAGUGGACACCAUAGACC against HGD | 0.0682
UCUGAUGACUGUUUACAGC against ZNF180 | 0.161
UCUCUUUAAAGACUCCUCC against LPO | 0.133
UAACUUAUCUAAACUACUC against SPAG9 | -0.547
AAAUGAACAGGUUUGGAAC against GRPR | 0.695
UAGGAGAUAGCGAUGACCA against NPBWR1 | 0.302
UGGUAUUCAAAAUAGUCGC against TLK1 | -0.673
UAUAGGCAAAGCUAUCUCC against RBM15B | -0.465
UUAAUCUUCAUCGUAAUAG against ZPLD1 | -0.649
AUGACUUUAGGUCGCAUCG against FBXL12 | -13.4
UUUGGAACUGGUCAUGUGU against RPL29P30 | -3.1
UAAGAUAUUUGUCCAACAG against YWHAB | 0.25
UUUGAUUUGGUUGUGACCC against ZYX | -0.301
UAAAGGUCAAGCAGUCAGU against PVRL4 | 0.651
UUUCGUCAACAGUUCAAUC against USP34 | -0.287
AAACUAUACACGGUCGUCC against RFESD | -0.265
AUACUACUUACAACCGGGC against SON | 1.15
AUACUGGUUAGAAUCAGAC against EVI5 | -0.0438
UUCCGAAAUGAAAAGGAUC against GMPR2 | 0.18

Sequence | seed-corrected z-score
AAGAAUUCCAUACAUCUUC against ACKR1 | -0.0448
UAACUCAUCAACUUUAUCG against CHMP4B | -0.576
UUUCGAUUUAAAAGAGCCC against RALGPS1 | 1.28
AAUGUACAAGUGGUCAUUC against MAGED2 | -2.83
UCAGUAGGCAUUGGAGCGG against CEBPA | -0.0618
UAUAGUUACAUGACUGCUG against SNU13 | -6.52
UCCUCUGUAACCACACUCG against GPT2 | -0.193
UCAUGGGACGGCAUAACUG against SPDYE3 | -0.601
UUAUUGACACGAAUACAUC against BTG3 | 0.565
UAUAGGUAAGGAUUUCUGC against KRTAP9-2 | -0.397
UGACUGGAUAUAUCCACUG against RAB20 | 0.37
AAAAGACAUACAUGAAGAC against GJB1 | -0.779
AAUGAGAUUAUGUUGGUCA against SNX29 | -1.19
UUCUCCUUCACAUACCGGC against CLK3 | 0.176
UUAGCUGCGUCAGAUAUCG against RPS6KA2 | -2.67
UCAGGUGCAAUUGGGAGCU against TCEB1P3 | -2.71
UAAUCCUGACUUUCAAUUG against PAGE3 | -0.446
UAAGAUAUGAACUCUGACG against ZNF234 | 0.548
AAACUUGUACACGUUCUUG against RPN2 | 1.31
UCUUGCUCUAGUGUCCUGG against DNAJC17 | -2.46
UUUCCUCUUAGUCAACUUC against CHIC1 | -0.602
UCAGUUUGAUUAUUUCUCU against RASSF4 | 0.41
AAACUCUUUAGGAAAGAUG against POLR2D | -0.98

Sequence | seed-corrected z-score
AUAGACAUCUGAUCCGUUC against PGK1 | -0.0528
UCGUACUUUAAAGAUGUCC against CR1 | -0.43
UAUGGUGUUGAGCUCAGCG against SLC12A3 | 0.228
UAGGCGAAUACAGUUAGGG against PRDM11 | -0.0836
AUCUGUAUUCUCACUAUAG against TTC23 | -1.15
AAAGUUGCUGGUGUGCUCC against NUTM1 | -1.38
AAACUUAUAGAACUCACUG against CCDC148 | -0.143
AAGCCUCACAGUACUGCGC against NSMCE3 | -2.76
UUUGAUUAAAAGGUCUCUG against PIGX | -1.29
UCACUGAUUCUAGAUGAUG against SPIN3 | -0.422
UUAAUUGCAUUUGCAGACC against CCDC171 | 0.492
UCCAUGACAAUGUCCACUC against VAT1 | -0.662
UCAAUUCAGACUGUAAUGC against PTPDC1 | -0.0227
AAAGUUGCUAUGAAGCGAG against PSMA8 | -2.62
UACGAGUCACGGGAAAUAC against TAF5 | 0.238
UUGGAAUCAGUCAUGCUCA against SFTPD | 0.0218
UAUCUAGUGCAGUAUAUCG against COPS2 | 0.174
UUGGUUGUCAUGAUCAGUG against PAPD7 | 0.333
UCUAAUUCCAGGUAAAUUU against GOLT1B | 0.519
UAUUAUUAAAGUGAGAUGG against SNCA | 0.375
UUUGAGCUUUCCUUAUUCC against CEP97 | 0.381
AUCGAUCUAGUUUAAUUCC against DGKE | -0.537
UAUAGAUGCGAAUCCUUUC against C17orf97 | -0.421

Sequence | seed-corrected z-score
UUCCCGUAAACUUUCUCGC against KLF13 | 0.162
AAAGAGGUACUCACAGGGC against LGR6 | -0.878
UUCUUUAACUUUAUGCUCC against RAI2 | 0.273
UAAGAAAUGACGUGUGCUG against PTGDR2 | 0.0522
UGUUUCGUAAACAUUCACC against FUT10 | -0.285
UUAAAUUCUUGGAAGUAGA against SCNN1B | 0.779
UCAUCGUCUACUUCCAUUG against BPTF | -1.63
UUCGGUUCAUGACAAAUAC against SLC35F5 | 0.354
AGAGAUCCCGUGUAUGACC against SLC30A2 | -0.311
AAGCUUCUCAUUAAUGCCC against CYB561A3 | -1.26
UGGUUUAUCAGUUUCAAUG against ARCN1 | -4.37
UUCGUUCACGGCUAUGACC against CHL1 | 0.202
UAACCUCCAUCCGAGGUGG against INHA | -0.1
UAGGUGAUAUCUCUCCGCC against TGM4 | -0.284
AUACUUGCAGGUGUCAUUG against CD300A | -0.484
UCCAGAAGCUGGAUGGUCC against GALE | -0.197
UUGGUAGAUAUGAUCUUCG against TCEA3 | 0.375
UAAACUUCCCUUUAAAAAC against IRF8 | -0.00875
AAUAUAACGACUAAUGUCC against CTNNBIP1 | 0.971
UAUUCGAGCGCAGUGCUGG against C10orf67 | -0.133
UAAUGUACUCGUCACACCU against BICD2 | -2.89
UAUAGGCACGCUGCUAUUC against DIRC2 | -2.73
AGUGAUGACAUUGAUAUCG against SYDE1 | 1.21

Sequence | seed-corrected z-score
UUCCUUGACAAGCAUAACC against CARNMT1 | -0.155
UGAACUGCCUGGUCUGUCG against PDE6G | -0.214
AAAAACAACAGAAGCAUGC against TSPAN8 | 0.399
UUAUGGUCUUGAGGUAAGG against RNF6 | 0.418
UUGGUGUUGGGCAACUUGU against HOXB4 | 0.286
AAAGUUGCGGAAGCUGAUG against LRP3 | -2.42
UCUGGUGGUGGUCUGAGUC against ZFP64 | -3.19
AAUCAUAACUGUCAUAUCC against DSPP | 0.304
AUAGGCAAGAGUGACAAGC against CNGB3 | 0.169
AUACAUCCGAUUAAGAGGC against SERINC5 | -2.74
UAGCUGUGUGGAUCAGUGC against LOC642502 | -2.62
ACAGGCUUUAUCAUACUGC against ZXDC | -0.245
UCACGAACAUGUUGCAAGG against KRIT1 | -0.0242
UUUGAGUAGAGCAGCAUCC against SENP3 | -2.41
UGCUUGAGCAGAAUGACCG against DIO2 | -2.14
UUAUGGGCUCUGAUGACCG against DIP2C | 0.0672
UCUUCAUUAGCUUCUUCAC against PLCXD2 | 0.44
CAUGGUCUCAGUCAGCAUG against CBY3 | -2.21
UGUUCUAUAGGUAACACUC against ZNF559 | -0.628
UUCUAGAUAAUAACUCUCC against CCDC47 | 0.297
ACUGGAGAUAGUGCUGUUG against SUN2 | -4.61
UUAGCAACCACGGACACUG against ACR | 0.604
AUAGCAAUCAUAUUCACGG against LIG4 | -0.537

Sequence | seed-corrected z-score
UAUACAAUGAGGCAGCUGA against ISCA1P1 | 0.235
UCCUCGAAAAUCUCAAAGC against MYO1B | -0.441
AAUGAAGCAGUUCAUAAGC against ST3GAL6 | 0.107
UGAGUCAUAAGAAGGGUCU against FLI1 | -6.98
AUCGAUGAUAGCCUGCUCG against ANXA8L1 | -2.86
UAAUUGUGACACUUGUUCC against TSLP | -1.67
UACUGAGAUAGUCAAAUUC against CYB5D1 | -0.0466
UUGGUGCACAGCCUGGUAC against TSPAN32 | -0.435
AGUCAUUUAAACUUGAUCC against TMSB4X | 0.898
UAUCGAUUUGGGUCGUAGC against GNL1 | 0.128
UUUCGGUACGUGUAGUAGC against STRA6 | 0.803
UAGUUGUCCUUCAUAAUUC against CCDC67 | -2.53
UGUCUUUCAAACGUAGGCC against ZNF792 | -3.5
UUAGAGUUUGCGAAGCAGG against PSG11 | 0.96
UGAUUUCUGACCUCCAUUC against TMEM43 | 1.18
UGGGAUACCCUCCUUGUCU against UBA52 | -2.1
UACUCUUCCAACGACAGGC against UQCC2 | 0.919
UCUCGAAUGAGAAUGCUCC against CSTF3 | -0.0852
